These results are taken from the supplement of paper PMC4840960.

The structures appear in SMILES notation. Counter-ions that a name gives are not always drawn.

The subject of one assay is E18 rat cortical neuron-glia co-culture. As to the kind of experiment: fiber score / MBP score (myelination specific beyond OL differentiation) (ratio); higher = more myelination-specific MBP alignment. As to conditions: 5 µM; treatment time: 8 days (DIV5-DIV13). Put shortly:
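Library compounds were applied at 1 or 5 µM in myelination medium, DIV5 to DIV13, to primary E18 rat cortical co-cultures grown at 20,000 cells/well in 96-well plates. After 4 % paraformaldehyde fixation and MBP/Olig2/DAPI immunostaining, four 10X fields per well in duplicate wells were scored. Each value is continuous MBP fiber length per Olig2+ nucleus divided by thresholded MBP area × intensity per Olig2+ nucleus.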
For `Nc1nc2ccc(OC(F)(F)F)cc2s1` [Riluzole], the “fiber score / MBP score” value worked out at 0.478. Take `N[C@@H](Cc1cc(I)c(Oc2ccc(O)c(I)c2)c(I)c1)C(=O)O` [Triiodothyronine]: the “fiber score / MBP score” value came to 1.21. With `CCCC1O[C@@H]2C[C@H]3[C@@H]4CCC5=CC(=O)C=C[C@]5(C)[C@H]4[C@@H](O)C[C@]3(C)[C@]2(C(=O)CO)O1` (stereo partly drawn) [Budesonide], the “fiber score / MBP score” value amounted to 0.762.

Regarding `COc1c(N2CCNC(C)C2)c(F)cc2c(=O)c(C(=O)O)cn(C3CC3)c12` (stereo not drawn) [Gatifloxacin], the “fiber score / MBP score” value worked out at 0.609. As to `OC(CCN1CCCCC1)(c1ccccc1)C1CCCCC1` (stereo not drawn) [Trihexyphenidyl], the “fiber score / MBP score” value came to 0.486. Take `COCCCC/C(=N\OCCN)c1ccc(C(F)(F)F)cc1` [Fluvoxamine]: the “fiber score / MBP score” value came out at 0.487. Regarding `Cc1ncc([N+](=O)[O-])n1CC(C)O` (stereo not drawn) [Secnidazole], the “fiber score / MBP score” value worked out at 0.618. Turning to `CO[C@H]1/C=C/O[C@@]2(C)Oc3c(C)c(O)c4c(O)c(c(/C=N/N5CCN(C)CC5)c(O)c4c3C2=O)NC(=O)/C(C)=C\C=C\[C@H](C)[C@H](O)[C@@H](C)[C@@H](O)[C@@H](C)[C@H](OC(C)=O)[C@@H]1C` [Rifampicin], the “fiber score / MBP score” value was found to be 0.704. Turning to `CNC(=N)NCCC[C@H](N)C(=O)O`, the “fiber score / MBP score” value turned out to be 0.854. With `CCOC(=O)[C@H](CCc1ccccc1)N[C@@H](C)C(=O)N1Cc2ccccc2C[C@H]1C(=O)O` [Quinapril], the “fiber score / MBP score” value came to 0.825.

Consider `Cc1[nH]c(=O)c(C#N)cc1-c1ccncc1` [Milrinone], for which the “fiber score / MBP score” value turned out to be 0.504.

As to `C=C1/C(=C\C=C2/CCC[C@]3(C)[C@@H]([C@H](C)/C=C/[C@@H](O)C4CC4)CC[C@@H]23)C[C@@H](O)C[C@@H]1O` [Calcipotriene], the “fiber score / MBP score” value turned out to be 0.6.

Consider `CC(C)(C)NCC(O)c1cc(O)cc(O)c1` (stereo not drawn) [Terbutaline], for which the “fiber score / MBP score” value amounted to 0.251. `OC[C@H]1O[C@@H](Oc2cc(O)cc(/C=C/c3ccc(O)cc3)c2)[C@H](O)[C@@H](O)[C@@H]1O` [Polydatin]: the “fiber score / MBP score” value amounted to 0.769. As for `COC(=O)C1=C(C)NC(C)=C(C(=O)OC)C1c1ccccc1[N+](=O)[O-]` [Nifedipine], the “fiber score / MBP score” value was 0.919. `CS(=O)(=O)OCCCCOS(C)(=O)=O` [Busulfan]: the “fiber score / MBP score” value was 1.46. Still for that read-out and setting: to `CC(=O)[C@H]1CC[C@H]2[C@@H]3CCC4=CC(=O)CC[C@]4(C)[C@H]3CC[C@]12C` [Progesterone] belongs 0.552; to `CN(C)CCOC(C)(c1ccccc1)c1ccccn1` (stereo not drawn) [Doxylamine], 0.969; to `C#C[C@]1(O)CC[C@H]2[C@@H]3[C@H](C)CC4=C(CCC(=O)C4)[C@H]3CC[C@@]21C` [Tibolone], 0.773.

`CCCC(CCC)C(=O)O` [Valproic Acid]: the “fiber score / MBP score” value stood at 0.944. Consider `COc1ccnc(C[S+]([O-])c2nc3cc(OC(F)F)ccc3[nH]2)c1OC` (stereo not drawn) [Pantoprazole], for which the “fiber score / MBP score” value was found to be 0.933. In the case of `Nc1nc(=O)c2nc(CNc3ccc(C(=O)N[C@@H](CCC(=O)O)C(=O)O)cc3)cnc2[nH]1` [Folic acid], the “fiber score / MBP score” value stood at 0.627. As to `CC(=O)O[C@]1(C(C)=O)CC[C@H]2[C@@H]3C=C(C)C4=CC(=O)CC[C@]4(C)[C@H]3CC[C@@]21C` [Megestrol acetate], the “fiber score / MBP score” value was 0.795. Take `CC(CN1c2ccccc2Sc2ccccc21)N(C)C` (stereo not drawn) [Promethazine]: the “fiber score / MBP score” value turned out to be 0.931.

The test system is the same in another assay. Kind of assay: myelination (MBP fiber length per Olig2+ nucleus), % of 1 µM DAPT response (DMSO = 0) (% of DAPT); higher = more myelination, active = 50 or more. As to conditions: 1 µM; treatment time: 8 days (DIV5-DIV13). In outline:
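Library compounds at 1 or 5 µM in myelination medium were applied from DIV5 to DIV13 to papain-dissociated E18 rat cortical co-cultures seeded at 20,000 cells/well on poly-d-lysine/laminin 96-well plates. Fixed cells (4 % paraformaldehyde) were immunostained for MBP and Olig2 with DAPI, and four 10X fields were analysed in each duplicate well. Continuous straight MBP fiber length per Olig2+ nucleus was set to 0 for 0.1 % DMSO and to 100 for a 1 µM positive control.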
For the compound `Nc1nc2ccc(OC(F)(F)F)cc2s1` [Riluzole], the myelination was -26.1 (inactive). As to `N[C@@H](Cc1cc(I)c(Oc2ccc(O)c(I)c2)c(I)c1)C(=O)O` [Triiodothyronine], the myelination was -11.4 (inactive). `CCCC1O[C@@H]2C[C@H]3[C@@H]4CCC5=CC(=O)C=C[C@]5(C)[C@H]4[C@@H](O)C[C@]3(C)[C@]2(C(=O)CO)O1` (stereo partly drawn) [Budesonide]: the myelination is 3.65 (inactive). `OCCN1CCN(CCCN2c3ccccc3Sc3ccc(Cl)cc32)CC1` [Perphenazine]: the myelination is -21.7 (inactive). Consider `COc1c(N2CCNC(C)C2)c(F)cc2c(=O)c(C(=O)O)cn(C3CC3)c12` (stereo not drawn) [Gatifloxacin], for which the myelination is -17 (inactive). With `OC(CCN1CCCCC1)(c1ccccc1)C1CCCCC1` (stereo not drawn) [Trihexyphenidyl], the myelination was -12.2 (inactive).

For the compound `COCCCC/C(=N\OCCN)c1ccc(C(F)(F)F)cc1` [Fluvoxamine], the myelination is -0.231 (inactive).

`O=c1[nH]cc(F)c(=O)[nH]1` [5-Fluorouracil] came in with a myelination of 174. `Cc1ncc([N+](=O)[O-])n1CC(C)O` (stereo not drawn) [Secnidazole]: the myelination is -31.6 (inactive).

For the compound `CO[C@H]1/C=C/O[C@@]2(C)Oc3c(C)c(O)c4c(O)c(c(/C=N/N5CCN(C)CC5)c(O)c4c3C2=O)NC(=O)/C(C)=C\C=C\[C@H](C)[C@H](O)[C@@H](C)[C@@H](O)[C@@H](C)[C@H](OC(C)=O)[C@@H]1C` [Rifampicin], the myelination is 12.6 (inactive). Same read-out and setting: to `CCCCCNC(=N)N/N=C/c1c[nH]c2ccc(OC)cc12` [Tegaserod] belongs -17.1 (inactive); to `CNC(=N)NCCC[C@H](N)C(=O)O`, -37.1 (inactive); to `CCOC(=O)[C@H](CCc1ccccc1)N[C@@H](C)C(=O)N1Cc2ccccc2C[C@H]1C(=O)O` [Quinapril], -0.422 (inactive). Consider `Cc1[nH]c(=O)c(C#N)cc1-c1ccncc1` [Milrinone], for which the myelination is -7.08 (inactive). As for `C=C1/C(=C\C=C2/CCC[C@]3(C)[C@@H]([C@H](C)/C=C/[C@@H](O)C4CC4)CC[C@@H]23)C[C@@H](O)C[C@@H]1O` [Calcipotriene], the myelination was -43.8 (inactive).

For `CN1CCN(C2=Nc3cc(Cl)ccc3Nc3ccccc32)CC1` [Clozapine], the myelination was -14.8 (inactive). On to `CC(C)(C)NCC(O)c1cc(O)cc(O)c1` (stereo not drawn) [Terbutaline], for which the myelination was -15.9 (inactive). On the same count and under the same terms, to `CN(CCOc1ccc(CC2SC(=O)NC2=O)cc1)c1ccccn1` (stereo not drawn) [Rosiglitazone maleate] belongs -26.2 (inactive); to `CCN(CC)CCOc1ccc(C(=C(Cl)c2ccccc2)c2ccccc2)cc1` [Clomiphene], -33.9 (inactive). Still for that read-out and setting: to `COC(=O)Nc1nc2cc(C(=O)c3ccc(F)cc3)ccc2[nH]1` [Flubendazole] belongs -24 (inactive); to `C=CCc1ccc(O)c(-c2ccc(O)c(CC=C)c2)c1` [Honokiol], -2.87 (inactive); to `OC[C@H]1O[C@@H](Oc2cc(O)cc(/C=C/c3ccc(O)cc3)c2)[C@H](O)[C@@H](O)[C@@H]1O` [Polydatin], -20.3 (inactive). Turning to `CC/C(=C(\c1ccccc1)c1ccc(OCCN(C)C)cc1)c1ccccc1` [Tamoxifen], the myelination was -18.7 (inactive). For the compound `CN(CCCN1c2ccccc2CCc2ccccc21)CC(=O)c1ccc(Cl)cc1` [Lofepramine], the myelination is -18.3 (inactive). Turning to `COC(=O)C1=C(C)NC(C)=C(C(=O)OC)C1c1ccccc1[N+](=O)[O-]` [Nifedipine], the myelination was -18.3 (inactive). In the case of `CS(=O)(=O)OCCCCOS(C)(=O)=O` [Busulfan], the myelination is -6.35 (inactive).

Turning to `Oc1c(Cl)cc(Cl)c2cccnc12` [Chloroxine], the myelination is -4.18 (inactive). With `CC(=O)[C@H]1CC[C@H]2[C@@H]3CCC4=CC(=O)CC[C@]4(C)[C@H]3CC[C@]12C` [Progesterone], the myelination was -31.5 (inactive). As for `O=C1CCc2ccc(OCCCCN3CCN(c4cccc(Cl)c4Cl)CC3)cc2N1` [Aripiprazole], the myelination was -54.9 (inactive). For `CN(C)CCOC(C)(c1ccccc1)c1ccccn1` (stereo not drawn) [Doxylamine], the myelination was -13.6 (inactive). Same read-out and setting: to `COC1=C(OC)C(=O)C(CCCCCCCCCCO)=C(C)C1=O` [Idebenone] belongs -12.8 (inactive); to `C#C[C@]1(O)CC[C@H]2[C@@H]3[C@H](C)CC4=C(CCC(=O)C4)[C@H]3CC[C@@]21C` [Tibolone], -17.1 (inactive). As to `CCCC(CCC)C(=O)O` [Valproic Acid], the myelination was -6.19 (inactive).

On to `COc1ccnc(C[S+]([O-])c2nc3cc(OC(F)F)ccc3[nH]2)c1OC` (stereo not drawn) [Pantoprazole], for which the myelination was -9.58 (inactive). Still for that read-out and setting: to `CC[C@H]1OC(=O)[C@H](C)[C@@H](O[C@H]2C[C@@](C)(OC)[C@@H](O)[C@H](C)O2)[C@H](C)[C@@H](O[C@@H]2O[C@H](C)C[C@H](N(C)C)[C@H]2O)[C@](C)(O)C[C@@H](C)C(=O)[C@H](C)[C@@H](O)[C@]1(C)O` [Erythromycin] belongs -11.1 (inactive); to `Nc1nc(=O)c2nc(CNc3ccc(C(=O)N[C@@H](CCC(=O)O)C(=O)O)cc3)cnc2[nH]1` [Folic acid], -5.35 (inactive); to `CC(=O)O[C@]1(C(C)=O)CC[C@H]2[C@@H]3C=C(C)C4=CC(=O)CC[C@]4(C)[C@H]3CC[C@@]21C` [Megestrol acetate], -33.5 (inactive). Take `CC(CN1c2ccccc2Sc2ccccc21)N(C)C` (stereo not drawn) [Promethazine]: the myelination is -18.8 (inactive).

Turning to `Cc1c(C(=O)NN2CCCCC2)nn(-c2ccc(Cl)cc2Cl)c1-c1ccc(I)cc1`, the myelination is 17.6 (inactive).
